In ChEMBL document CHEMBL4513156, “CO-ADD screening of NCPRI (Romania) compounds” one finds Inhibition data, which are given here for 37 compounds.

Results with a measured potency or affinity are listed apart.

The experiment relates to Klebsiella pneumoniae. The settings on record: Concentration 32 ug.mL-1; ASSAY_TEST Inhibition of Bacterial Growth; detection method Absorption (OD600); MEDIA CAMHB; plate type 384well; NBS; CORNING #3640; time 18 hr.
As to `O=C1C[C@H]2[C@H](/C=N/NC(=O)c3ccncc3)[C@H](C[C@@H]2Cl)O1`, the Inhibition stood at 20.57%.
The result for `O=C(N/N=C/COc1cccc(Cl)c1)c1ccncc1` reads 5.99%; that for `O=C(N/N=C1\C[C@@H]2[C@H](COC(c3ccccc3)(c3ccccc3)c3ccccc3)C[C@H](CO)[C@@H]2C1)c1ccncc1`, 2.31%.
Consider `O=C(N/N=C1/C[C@@H]2[C@H](COC(c3ccccc3)(c3ccccc3)c3ccccc3)C[C@H](COC(c3ccccc3)(c3ccccc3)c3ccccc3)[C@@H]2C1)c1ccncc1`, for which the Inhibition was -5.52%.
With `O=C(NN=C[C@H]1[C@H]2CC(O)OC[C@H]2C[C@H]1O)c1ccncc1` (some centres not stated) the figure was 2.56%; with `O=C(N/N=C1/C[C@@H]2[C@@H](C(=O)O)[C@H]1C[C@H]2Cl)c1ccncc1`, 18.24%.
With `O=C(ON/N=C/[C@@H]1[C@@H]2C[C@H](Cl)[C@H]1C[C@H]2O)c1ccncc1` the figure was 14.1%.
For `O=C(N/N=C/CCCO)c1ccncc1`, the Inhibition was 3.72%.
With `O=C(NN=C[C@H]1[C@@H]2CCO[C@@H]2C[C@@H]1O)c1ccncc1` the figure was 9.72%.
On to `O=C(N/N=C/C[C@@H]1[C@@H](/C=C/[C@@H](O)COc2ccccc2)[C@H](O)C[C@@H]1O)c1ccncc1`, for which the Inhibition turned out to be 13.01%.
As to `O=C(NN=CC[C@@H]1[C@@H](/C=C/[C@@H](O)CCc2ccccc2)[C@H](O)C[C@@H]1O)c1ccncc1`, the Inhibition is recorded as 16.12%.
With `COC(=O)CCCCCC[C@@H]1[C@@H](/C=N/NC(=O)c2ccncc2)[C@H](O)C[C@@H]1O` the figure was 5.87%.
The result for `COC(=O)CCCCCC[C@@H]1[C@@H](/C=N/NC(=O)c2ccncc2)[C@H](OC(=O)c2ccccc2)C[C@@H]1O` reads 15.74%; that for `O=C(N/N=C/C[C@@H]1[C@@H](/C=N/NC(=O)c2ccncc2)[C@H](O)C[C@@H]1O)c1ccncc1`, 9.84%.
Take `O=C(N/N=C1\C[C@@H]2[C@@H](CO)[C@H]1C[C@H]2Cl)c1ccncc1`: the Inhibition worked out at 21.63%.
With `O=C(NN=CC[C@H]1[C@H](CO)[C@@H](O)C[C@H]1O)c1ccncc1` the figure was 13.38%; with `CC(C)(C)[Si](C)(C)O[C@H](/C=C/[C@@H]1[C@@H](CC=NNC(=O)c2ccncc2)[C@@H](O)C[C@H]1O[Si](C)(C)C(C)(C)C)CCc1ccccc1`, 11.71%; with `O=C(NNC(=O)[C@@H]1C[C@H](C(=O)O)[C@@H]2CCC[C@@H]21)c1ccncc1`, 17.49%.
The result for `O=C(NN=CC[C@@H]1[C@@H](/C=C/[C@@H](O)CCc2ccccc2)[C@H](OC(=O)c2ccccc2)C[C@@H]1O)c1ccncc1` reads 14.41%; that for `O=C(NNC(=O)c1ccc([N+](=O)[O-])cc1C(=O)O)c1ccncc1`, 17.92%.
The result for `O=C(NNC(=O)[C@@H]1C[C@H](C(=O)O)[C@@H]2CC=C[C@@H]21)c1ccncc1` reads 15.82%; that for `O=C(N/N=C/C[C@@H]1[C@@H](/C=C/[C@@H](O)COc2cccc(Cl)c2)[C@H](O)C[C@@H]1O)c1ccncc1`, 18.63%.
As to `O=C(N/N=C1\CC[C@@H]2[C@H]1[C@H](OC(=O)c1ccccc1)C[C@@H]2OC(=O)c1ccccc1)c1ccncc1`, the Inhibition is on record as 13.57%.
The result for `CC(C)(C)[Si](C)(C)OC[C@H]1[C@H](CC=NNC(=O)c2ccncc2)[C@H](O)C[C@@H]1O[Si](C)(C)C(C)(C)C` reads 19.31%; that for `O=C(N/N=C1/C[C@H]2[C@H](CO)[C@@H]1C[C@@H]2Cl)c1ccncc1`, 18.7%.
With `O=C(N/N=C1/C2C[C@H]3C(C2CO)[C@H]13)c1ccncc1` (some centres not stated) the figure was 15.76%; with `O=C(N/N=C1/C[C@@H]2[C@H](C1)[C@H](OC(=O)c1ccccc1)C[C@@H]2OC(=O)c1ccccc1)c1ccncc1`, 10.86%; with `O=C(NNC(c1ccccc1)(c1ccccc1)c1ccccc1)c1ccncc1`, 4.48%.
With `O=C(NNC(=O)c1cccc([N+](=O)[O-])c1C(=O)O)c1ccncc1` the figure was 15.09%; with `COC(=O)C[C@H]1[C@H](/C=N\NC(=O)c2ccncc2)[C@@H](O[Si](C)(C)C(C)(C)C)C[C@@H]1Cl`, 21.45%.
In the case of `O=C(NN=CC[C@@H]1[C@@H](COC2CCCCO2)[C@H](OC2CCCCO2)C[C@@H]1O)c1ccncc1` (some centres not stated), the Inhibition is 4.99%.
`O=C1C[C@@H]2[C@@H](C=NNC(=O)c3ccncc3)[C@@H](C[C@H]2Cl)O1`: the Inhibition stood at 20.62%.
Turning to `O=C(N/N=C/C[C@@H]1[C@@H](CO)[C@H](O)C[C@@H]1O)c1ccncc1`, the Inhibition is reported as 16.63%.
With `O=C(N/N=C1/C2C[C@H]3C(C2C(=O)O)[C@@H]13)c1ccncc1` (some centres not stated) the figure was 8.85%; with `CC(C)(C)[Si](C)(C)OCC1C2C[C@H]3C1[C@@H]3/C2=N/NC(=O)c1ccncc1` (some centres not stated), 15.16%; with `O=C(N/N=C/[C@@H]1C[C@H](CO)[C@@H]2CCC[C@@H]21)c1ccncc1`, 17.88%.
On to `NNC(=O)c1ccncc1` [ISONIAZID], for which the Inhibition turned out to be 18.82%.

Broadly, the Inhibition is the relative decrease from the control value, in per cent.
